About 79,000 compounds went through this panel and 15% of them were active in at least one assay; those are over-represented in the sample as a whole. Active and inactive are the calls of the source. No stated cut-off is given here; in the data, active means growth inhibition above about 70%; inactive means the rest.
What was measured:
[1] = NCI Yeast Anticancer Drug Screen. Data for the rad50 strain (AID 155);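 further: 0% = growth of vehicle-only cultures of the same strain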; conditions: S. cerevisiae rad50 strain growth inhibition, stronger effect = higher value
Summary of the method: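 Inhibition values express reduced yeast growth in compound-treated cultures relative to vehicle-treated controls.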

[2] = NCI Yeast Anticancer Drug Screen. Data for the mec2-1 strain (AID 157); conditions: S. cerevisiae mec2-1 strain, stronger effect = higher value
Summary of the method: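 Using mec2-1 yeast: add compound, measure growth, express inhibition versus vehicle-treated cultures.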

[3] = NCI Yeast Anticancer Drug Screen. Data for the sgs1 mgt1 strain (AID 161);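 further: 0% = growth of cultures given vehicle only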; conditions: S. cerevisiae sgs1 mgt1 strain, stronger effect = higher value
Summary of the method: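 Compounds are added to genetically altered yeast, and growth is compared with cultures given vehicle alone to give percent inhibition.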

[4] = NCI Yeast Anticancer Drug Screen. Data for the cln2 rad14 strain (AID 165);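 further: 0% = growth equal to vehicle treated cultures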; conditions: S. cerevisiae cln2 rad14 strain, stronger effect = higher value
Summary of the method: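 Yeast strain cln2 rad14, bearing defects in cell cycle control and DNA repair, serves as the test system; values reflect growth inhibition compared with vehicle.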

[5] = NCI Yeast Anticancer Drug Screen. Data for the bub3 strain (AID 167); conditions: S. cerevisiae bub3 mutant strain, stronger effect = higher value
Summary of the method: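 Steps: expose the mutant yeast strain to compound; grow alongside vehicle-treated cultures; measure growth; express inhibition against the vehicle cultures.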

[6] = NCI Yeast Anticancer Drug Screen. Data for the mlh1 rad18 strain (AID 175); conditions: S. cerevisiae mlh1 rad18 strain growth inhibition, stronger effect = higher value
Summary of the method: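 Steps: expose repair-defective yeast to compound; measure growth; express inhibition against vehicle-treated controls.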

[7] = at 5.0 µM (retest, dose inferred, filed as 0.5)
[8] = at 50.0 µM (retest, dose inferred, filed as 5.0)

Measured: growth inhibition

COc1ccc2nc3cc(Cl)ccc3c(NCCNCCCNC(=O)c3cc(-c4ccccc4)nc4ccccc34)c2c1
inactive: [1]; [7] -14% | [2]; [7] -1% | [3]; [7] -5% | [3]; [8] 69% | [4]; [7] 30% | [5]; [7] -15% | [6]; [7] -11%
active: [1]; [8] 98% | [1]; at 50.0 µM 96.3% | [2]; [8] 87% | [2]; at 50.0 µM 93.9% | [3]; at 50.0 µM 95.2% | [4]; [8] 98% | [4]; at 50.0 µM 97.5% | [5]; [8] 97% | [5]; at 50.0 µM 94.2% | [6]; [8] 98% | [6]; at 50.0 µM 98.2%

CC(C)c1ccc(S(=O)(=O)c2ccc([N+](=O)[O-])cc2[N+](=O)[O-])cc1
active: [1]; [7] 98% | [1]; [8] 91% | [1]; at 50.0 µM 93.8% | [2]; [7] 100% | [2]; [8] 97% | [2]; at 50.0 µM 96.5% | [3]; [7] 100% | [3]; [8] 97% | [3]; at 50.0 µM 96.8% | [4]; [7] 76% | [4]; [8] 94% | [4]; at 50.0 µM 94.5% | [5]; [7] 95% | [5]; [8] 96% | [5]; at 50.0 µM 96.2% | [6]; [7] 99% | [6]; [8] 95% | [6]; at 50.0 µM 96.2%

CCCCCCCCCCCCCC(=O)OCC[N+](C)(C)C
active: [1]; [8] 98% | [1]; at 50.0 µM 90.2% | [2]; [8] 99% | [2]; at 50.0 µM 92.5% | [3]; [8] 99% | [3]; at 50.0 µM 92.9% | [4]; [8] 98% | [4]; at 50.0 µM 88.8% | [5]; [8] 99% | [5]; at 50.0 µM 91.5% | [6]; [8] 98% | [6]; at 50.0 µM 90.5%
inactive: [1]; [7] 26% | [2]; [7] 27% | [3]; [7] 41% | [4]; [7] 32% | [5]; [7] 40% | [6]; [7] 34%

ON=C1c2ccccc2-c2ccccc21
inactive: [1]; [7] 8% | [1]; [8] 58% | [1]; at 50.0 µM 54.2% | [2]; [7] 2% | [2]; [8] 21% | [2]; at 50.0 µM -3.05% | [3]; [7] 2% | [3]; [8] 30% | [3]; at 50.0 µM 41.5% | [4]; [7] -12% | [4]; [8] -6% | [4]; at 50.0 µM -68.6% | [5]; [7] -4% | [5]; [8] 9% | [5]; at 50.0 µM 30.9% | [6]; [7] 9% | [6]; [8] 58%
active: [6]; at 50.0 µM 71.7%

NC(=O)NC(CC(=O)O)C(=O)O (configuration not stated)
inactive: [1]; [7] -6% | [1]; [8] 12% | [1]; at 50.0 µM -19.9% | [2]; [7] -7% | [2]; [8] -4% | [2]; at 50.0 µM -4.35% | [3]; [7] -8% | [3]; [8] -5% | [3]; at 50.0 µM -6% | [4]; [7] -3% | [4]; [8] -4% | [4]; at 50.0 µM 65.8% | [5]; [7] 3% | [5]; [8] -6% | [5]; at 50.0 µM -29.8% | [6]; [7] -8% | [6]; [8] 4% | [6]; at 50.0 µM -1.7%

Cn1c(N)c(N=Nc2ccc(S(N)(=O)=O)cc2)c(=O)n(C)c1=O
inactive: [1]; [7] 0% | [1]; [8] 24% | [1]; at 50.0 µM -23.8% | [2]; [7] 22% | [2]; [8] -4% | [2]; at 50.0 µM -6.75% | [3]; [7] 7% | [3]; [8] 10% | [3]; at 50.0 µM -36.8% | [4]; [7] 27% | [4]; [8] 8% | [4]; at 50.0 µM 28.7% | [5]; [7] 6% | [5]; [8] 9% | [5]; at 50.0 µM -44.8% | [6]; [7] 5% | [6]; [8] 10% | [6]; at 50.0 µM -9.4%

CCCCCCCC1SCC(=O)N1c1nncs1 (configuration not stated)
inactive: [1]; [7] -11% | [1]; at 50.0 µM -10.8% | [2]; [7] 0% | [2]; [8] 65% | [2]; at 50.0 µM -20.4% | [3]; [7] 0% | [3]; at 50.0 µM 1.45% | [4]; [7] -5% | [4]; at 50.0 µM 3.1% | [5]; [7] 19% | [5]; at 50.0 µM 2.9% | [6]; [7] -10% | [6]; at 50.0 µM 5.7%
active: [1]; [8] 96% | [3]; [8] 95% | [4]; [8] 80% | [5]; [8] 95% | [6]; [8] 73%

CCN1/C(=C\c2cc[n+](CC)c3ccccc23)C=Cc2ccccc21
active: [1]; [8] 96% | [2]; [8] 96% | [3]; [8] 86% | [4]; [8] 96% | [5]; [8] 97% | [6]; [8] 97%
inactive: [1]; [7] -3% | [1]; at 50.0 µM 42.4% | [2]; [7] 2% | [2]; at 50.0 µM 51.5% | [3]; [7] -1% | [3]; at 50.0 µM 32.4% | [4]; [7] -8% | [4]; at 50.0 µM -31.4% | [5]; [7] 6% | [5]; at 50.0 µM 68.8% | [6]; [7] 1% | [6]; at 50.0 µM 53.4%

Cc1ccc(S(=O)(=O)Oc2ccc3oc4c(CO)ccc(NCCN(C)C)c4c(=O)c3c2)cc1
active: [3]; at 50.0 µM 97.8%
inactive: [1]; [7] 3% | [1]; [8] 5% | [1]; at 50.0 µM 16.6% | [2]; [7] 0% | [2]; [8] -32% | [2]; at 50.0 µM -17.6% | [3]; [7] 2% | [3]; [8] 16% | [4]; [7] 1% | [4]; [8] 7% | [4]; at 50.0 µM -2.35% | [5]; [7] 3% | [5]; [8] 4% | [5]; at 50.0 µM -9.25% | [6]; [7] 3% | [6]; [8] 14% | [6]; at 50.0 µM 43%

Source: PubChem BioAssay (NCI)
